Screens as filed in PubChem.
Avidin fluor: compound fluoresces at 488/530 nm on avidin beads. fluorescence (KMESF) at 10 µM. 0.38% of 220,000 active. compound fluorescence 488/530 nm, flow cytometry; stronger effect = higher value; in the data active means fluorescence above about 47
RGS7-Gao: regulators of human RGS7-Galphao interaction; AID 1439; Multiplexed bead flow cytometry, RGS7-Galphao binding; actives lie on both sides; P09471; 0.35% of 220,000 active; binding response (% of control), % at 10 µM; in the data active means binding response below about 49% or above about 150%; inconclusive means no clear call, values can overlap the other calls; inactive means in between;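 further: fluorescent Galphao held in activated GDP-AlF4 state binding bead-coupled RGS7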
Target sequence (P09471 whole entry, looked up): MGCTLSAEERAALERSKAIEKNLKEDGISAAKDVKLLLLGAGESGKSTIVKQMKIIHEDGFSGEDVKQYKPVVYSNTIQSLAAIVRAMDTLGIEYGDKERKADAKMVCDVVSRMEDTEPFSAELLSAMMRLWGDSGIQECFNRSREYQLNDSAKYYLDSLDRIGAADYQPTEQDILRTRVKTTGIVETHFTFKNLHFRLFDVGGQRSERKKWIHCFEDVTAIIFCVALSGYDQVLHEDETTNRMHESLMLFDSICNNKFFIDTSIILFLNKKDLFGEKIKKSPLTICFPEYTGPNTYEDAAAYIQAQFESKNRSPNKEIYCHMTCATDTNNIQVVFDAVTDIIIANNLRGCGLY
RGS16-Gao: modulates binding between human RGS16 and Galphao; bead-based flow cytometry RGS16-Galphao binding, fluorescence; actives lie on both sides; binding response (% of control), % at 10 µM; 0.38% of 220,000 active; call rule not given here;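 further: Galphao activated by GDP with aluminum fluoride before binding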
GSH bead fluor: compound fluoresces at 488/530 nm on GSH beads; GSH beads flow cytometry, compound fluorescence 488/530 nm; stronger effect = higher value; fluorescence (KMESF) at 10 µM; 0.25% of 190,000 active; AID 1776; in the data active means fluorescence above about 89;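 further: glutathione beads carrying GST-tagged Bcl family fusion proteins plus one bare bead set; values are compound well signal with DMSO vehicle wells as background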
RGS8-Gao reg: regulators of human RGS8-Galphao interaction; P09471; AID 1423; 0.34% of 220,000 active; response (percent of control binding), % at 10 µM; multiplexed bead flow cytometry, RGS8-Galphao binding; actives lie on both sides; in the data active means response below about 60% or above about 140%; inactive means in between;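 further: Galphao activated as the GDP aluminium fluoride complex binding bead-coupled RGS8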
RGS4-Gao reg: human RGS4-Galphao interaction regulation; binding response (% of control), % at 10 µM; 0.33% of 220,000 active; Multiplexed bead flow cytometry, RGS4-Galphao binding; actives lie on both sides; P09471; in the data active means binding response below about 49% or above about 150%; inactive means in between;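 further: fluorescent Galphao activated with aluminum fluoride binding bead-coupled RGS4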
Numbers without * were called inactive. This is a sample that favours compounds with a hit; in the whole collection about 1.2% have one here.

`c1ccc2c(c1)CCCC2NC1=NCCC1` (stereo not drawn) gave Avidin fluor 11, RGS7-Gao 105, RGS16-Gao 106, GSH bead fluor 256*, RGS8-Gao reg 100 and RGS4-Gao reg 105.
For COC(=O)C(C)N1C(=O)S/C(=C/c2cc(C)n(-c3ccccn3)c2C)C1=O (stereo not drawn) the results were Avidin fluor 8, RGS7-Gao 101, RGS16-Gao 98, GSH bead fluor 267*, RGS8-Gao reg 104 and RGS4-Gao reg 104.
`CCN(C(=O)COC(=O)c1ccc(Br)o1)C1CCCCC1` gave Avidin fluor 16, RGS7-Gao 98, RGS16-Gao 65, GSH bead fluor 13, RGS8-Gao reg 90 and RGS4-Gao reg 99.
`Cc1ccc(-n2c(N)c(C(=O)Nc3c(C)n(C)n(-c4ccccc4)c3=O)c3nc4ccccc4nc32)cc1C` gave Avidin fluor 20, RGS7-Gao 96, RGS16-Gao 106, GSH bead fluor 11, RGS8-Gao reg 99 and RGS4-Gao reg 96.
Screening Cn1c(SCCCC(=O)c2ccc(F)cc2)nnc1-c1ccncc1 returned Avidin fluor 9, RGS7-Gao 102, RGS16-Gao 105, GSH bead fluor 16, RGS8-Gao reg 100 and RGS4-Gao reg 100.
`CCOc1c(Br)cc(/C=C2/SC(=O)N(CC(=O)N3CCCC3)C2=O)cc1OC` gave Avidin fluor 2, RGS7-Gao 83, RGS16-Gao 7, GSH bead fluor 38, RGS8-Gao reg 76 and RGS4-Gao reg 81.
`O=C(O)CS(=O)CC(=O)Nc1cccc(C(F)(F)F)c1` (stereo not drawn) gave Avidin fluor 9, RGS7-Gao 96, RGS16-Gao 101, GSH bead fluor 16, RGS8-Gao reg 99 and RGS4-Gao reg 101.
Screening CCC(=O)N1CCc2cc(S(=O)(=O)NC(Cc3ccccc3)C(=O)NC3CCCCC3)ccc21 (stereo not drawn) returned Avidin fluor 13, RGS7-Gao 104, RGS16-Gao 105, GSH bead fluor 22, RGS8-Gao reg 107 and RGS4-Gao reg 104.
Screening COc1ccc(N2C(=O)C(CC(=O)O)S/C2=C\C(C)=O)cc1 (stereo not drawn) returned Avidin fluor 6, RGS7-Gao 96, RGS16-Gao 99, GSH bead fluor 251*, RGS8-Gao reg 97 and RGS4-Gao reg 94.
COc1ccc(C(=S)N2CCOCC2)cc1OC(=O)c1cc([N+](=O)[O-])c(C)c([N+](=O)[O-])c1 was read as Avidin fluor 14, RGS7-Gao 107, RGS16-Gao 104, GSH bead fluor 16, RGS8-Gao reg 101 and RGS4-Gao reg 100.
For CC(Sc1nnc(Cc2cccs2)n1C1CCCCC1)C(=O)N1CCc2ccccc21 (stereo not drawn) the results were Avidin fluor 48*, RGS7-Gao 104, RGS16-Gao 98, GSH bead fluor 17, RGS8-Gao reg 97 and RGS4-Gao reg 98.
Screening CCCCCCc1cc2cc(-c3nnc(-c4cc(OC)c(OC)c(OC)c4)o3)c(=O)oc2cc1O returned Avidin fluor 7, RGS7-Gao 99, RGS16-Gao 98, GSH bead fluor 113*, RGS8-Gao reg 98 and RGS4-Gao reg 100.
CN(C)/C=C/C(=O)c1cnc(-c2ccccn2)s1 was read as Avidin fluor 14, RGS7-Gao 102, RGS16-Gao 106, GSH bead fluor 15, RGS8-Gao reg 100 and RGS4-Gao reg 102.
Screening COc1ccc(OC)c(C(=O)c2coc3ccc(O)cc23)c1 returned Avidin fluor 13, RGS7-Gao 107, RGS16-Gao 104, GSH bead fluor 88*, RGS8-Gao reg 101 and RGS4-Gao reg 103.
`CCOc1ccc(NC(=S)N2CCN(CCN3C(=O)c4cccc5cccc(c45)C3=O)CC2)cc1` gave Avidin fluor 51*, RGS7-Gao 123, RGS16-Gao 113, GSH bead fluor 13, RGS8-Gao reg 106 and RGS4-Gao reg 106.
For COc1ccc(Oc2cccc(Cl)c2CNC(=O)CCC(=O)O)cc1 the results were Avidin fluor 5, RGS7-Gao inconclusive, RGS16-Gao 98, RGS8-Gao reg 99 and RGS4-Gao reg 98.
Screening C/C(=N\NC(=O)COc1cccc(Cl)c1)c1ccc2c(c1)OCCO2 returned Avidin fluor 19, RGS7-Gao 105, RGS16-Gao 108, GSH bead fluor 314*, RGS8-Gao reg 99 and RGS4-Gao reg 110.
Screening O=C(OCC(=O)N1CCN(C(=O)c2ccco2)CC1)C1=COCCO1 returned Avidin fluor 82*, RGS7-Gao 138, RGS16-Gao 90, GSH bead fluor 31, RGS8-Gao reg 91 and RGS4-Gao reg 94.
